Screening results from PubChem BioAssay.
Mdm2-MdmX inh: inhibitors of human Mdm2-MdmX association, primary screen, cell-based, luminescence, split luciferase, SaOS-2, uHTS | AID 485346, 2010 | SaOS-2 split-luciferase Mdm2/MdmX complementation | 330,000 compounds, 3% hits | inhibition, % at 8 µM;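 active = inhibition of at least 50% at 8 µM in the primary screen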
Target sequence (O15151 whole entry, looked up): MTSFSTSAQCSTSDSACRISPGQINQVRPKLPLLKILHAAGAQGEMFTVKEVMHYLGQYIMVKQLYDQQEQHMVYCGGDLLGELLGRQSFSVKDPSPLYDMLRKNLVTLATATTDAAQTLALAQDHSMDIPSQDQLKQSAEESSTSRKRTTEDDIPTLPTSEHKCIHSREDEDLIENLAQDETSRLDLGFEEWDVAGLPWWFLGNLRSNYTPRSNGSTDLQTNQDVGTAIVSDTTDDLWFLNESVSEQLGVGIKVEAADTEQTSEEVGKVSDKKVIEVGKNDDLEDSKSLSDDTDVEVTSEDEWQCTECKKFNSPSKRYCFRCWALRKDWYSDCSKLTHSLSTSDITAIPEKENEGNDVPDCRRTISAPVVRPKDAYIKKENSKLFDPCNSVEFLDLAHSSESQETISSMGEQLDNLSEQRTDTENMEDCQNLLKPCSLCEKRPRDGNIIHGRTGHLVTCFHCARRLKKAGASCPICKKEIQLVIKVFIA
Target sequence (Q00987 whole entry, looked up): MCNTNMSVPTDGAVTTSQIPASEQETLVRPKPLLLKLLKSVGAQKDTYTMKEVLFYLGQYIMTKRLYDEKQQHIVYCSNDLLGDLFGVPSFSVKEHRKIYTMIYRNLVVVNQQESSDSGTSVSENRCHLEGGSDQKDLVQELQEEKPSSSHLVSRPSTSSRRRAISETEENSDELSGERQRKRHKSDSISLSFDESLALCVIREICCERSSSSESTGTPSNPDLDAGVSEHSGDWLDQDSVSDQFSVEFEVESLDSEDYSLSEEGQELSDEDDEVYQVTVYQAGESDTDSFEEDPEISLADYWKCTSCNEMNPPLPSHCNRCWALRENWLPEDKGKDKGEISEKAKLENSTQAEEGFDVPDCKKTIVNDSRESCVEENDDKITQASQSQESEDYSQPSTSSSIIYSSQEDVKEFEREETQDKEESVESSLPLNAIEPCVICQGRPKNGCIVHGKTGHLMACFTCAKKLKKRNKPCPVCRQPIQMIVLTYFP
TIM10 inh: growth inhibitors of isogenic TIM10 control yeast, primary screen, counter-screen for tim10-1 yeast inhibitor project, luminescence, uHTS; S. cerevisiae TIM10 strain growth, BacTiter-Glo luminescence, 24 h; 330,000 compounds, 1.4% hits; inhibition, % at 10 µM;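 active = inhibition of 40% or more at the single tested concentration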;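 note: wild-type TIM10 isogenic control strain grown at permissive 25 °C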
MPTP block: mitochondrial permeability transition pore inhibitors, primary screen, biochemical, isolated mouse mitochondria, absorbance; 360,000 compounds, 1.4% hits; inhibition, % at 10 µM; Ca2+ swelling absorbance, 30 min;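 active = inhibition of 50% or more, scaled per plate between neutral and stimulator controls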;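 note: 0% = DMSO wells given calcium and 100% = 1 mM EGTA wells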
tim10-1 inh: growth inhibitors of tim10-1 mutant yeast, primary screen, luminescence, uHTS | S. cerevisiae tim10-1 ts strain growth, BacTiter-Glo, 24 h | inhibition, % at 20 µM | 330,000 compounds, 2.2% hits;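 active = inhibition of at least 40%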;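 note: mutant grown at 25 °C; 0% = DMSO wells with yeast and 100% = wells holding no yeast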
tim23-1 inh: growth inhibitors of tim23-1 mutant yeast, primary screen, luminescence, uHTS. 330,000 compounds, 1.3% hits. inhibition, % at 20 µM. AID 463212, 2010. S. cerevisiae tim23-1 growth, BacTiter-Glo luminescence, 24 h;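 active = growth inhibition of the mutant yeast at or above 50%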;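 note: temperature-sensitive mutant grown at 25 °C; plate controls were DMSO-treated mutant yeast for no effect and medium wells lacking yeast for full effect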
Mdm2 MdmX conf: Mdm2-MdmX complex disruptors, retested hits, confirmation, luminescence, single concentration. shares compounds with Mdm2-MdmX inh. Mdm2-MdmX binding, luminescent assay. inhibition, % at 8 µM. AID 489028, 2010. 10,000 compounds, 55% hits; in the data active = inhibition above about 40%
FLuc counter: full-length luciferase signal inhibition, confirmation, counter-screen for Mdm2/MdmX interaction inhibitor project, cell-based, single concentration, SaOS-2; shares compounds with Mdm2-MdmX inh; SaOS-2 full-length luciferase counterscreen, luminescence; inhibition, % at 8 µM; 6,200 compounds, 77% hits;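 active = mean inhibition at 8 µM reaching about 37%, which flags the compound as non-specific, limit read from the data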;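 note: p53-null SaOS-2 cells with luciferase driven by a doxycycline-inducible promoter; compound on cells about two nights before reading with doxycycline added after day one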
Starred values were filed as active, the others as inactive. The list is not random: actives were taken first. Their share in the collection is about 6.3%.

For N#Cc1c(-c2ccccc2)c(C#N)c2nc3ccccc3n2c1N the results were Mdm2-MdmX inh 55*, TIM10 inh 1, MPTP block 20, tim10-1 inh 8, tim23-1 inh 3, Mdm2 MdmX conf 48* and FLuc counter 48*.
`Cn1nnnc1Sc1ncnc2scc(Br)c12` gave Mdm2-MdmX inh 99*, TIM10 inh 17, MPTP block 0, tim10-1 inh 10, tim23-1 inh 29 and Mdm2 MdmX conf 32.
`O[C@@H]1CN(Cc2cccs2)[C@@H](c2ccc(Cl)cc2)C[C@H]1n1cc(-c2ccc(F)cc2)nn1` gave MPTP block 0.
For CCN1/C(=C/c2ccc3cc(C)ccc3[n+]2C)Sc2ccc3sccc3c21 the results were MPTP block 34.
`CC1CCCCN1C(=O)CSc1nc(C2CC2)nc2c1cnn2-c1ccccc1` (centres undefined) gave Mdm2-MdmX inh 54*, TIM10 inh -4, MPTP block 2, tim10-1 inh 18, tim23-1 inh 5 and Mdm2 MdmX conf 9.
For COc1ccc(-c2csc(N(CCCN(C)C)C(=O)c3ccccc3Cl)n2)cc1 the results were Mdm2-MdmX inh 71*, TIM10 inh 20, MPTP block 0, tim10-1 inh 26, tim23-1 inh 18, Mdm2 MdmX conf 49* and FLuc counter 84*.
For C(=N\Nc1nncc2ccccc12)/c1ccccn1 the results were Mdm2-MdmX inh 79*, TIM10 inh 17, MPTP block 0, tim10-1 inh -22, tim23-1 inh 49, Mdm2 MdmX conf 79* and FLuc counter 30.
`COC(=O)c1sccc1NC(=O)/C=C/c1ccc(Cl)cc1Cl` gave Mdm2-MdmX inh 56*, TIM10 inh 6, MPTP block 0, tim10-1 inh 23, tim23-1 inh -1 and Mdm2 MdmX conf -52.
Screening COc1ccc(Nc2nc(N)c([N+](=O)[O-])c(NCCO)n2)cc1 returned Mdm2-MdmX inh 18, TIM10 inh 16, MPTP block 0, tim10-1 inh 9 and tim23-1 inh 18.
Screening COc1ccc(-c2csc(NC3OC(=O)c4c3ccc(OC)c4OC)n2)cc1OC (centres undefined) returned Mdm2-MdmX inh 78*, TIM10 inh -4, MPTP block 4, tim10-1 inh -8, tim23-1 inh 0, Mdm2 MdmX conf 62* and FLuc counter 70*.
COC(=O)c1c(NC(=O)COC(=O)c2ccc(C)s2)sc2c1CCCCC2 was read as Mdm2-MdmX inh 52*, TIM10 inh 3, MPTP block 0, tim10-1 inh 13, tim23-1 inh 12 and Mdm2 MdmX conf 13.
`CC(C)C(Cl)=NOC(=O)Nc1ccc(F)cc1` gave MPTP block 0.
O=C(CCl)N(c1ccccc1)C1CCCCC1 was read as Mdm2-MdmX inh 94*, TIM10 inh 0, MPTP block 0, tim10-1 inh 15, tim23-1 inh 38, Mdm2 MdmX conf 100* and FLuc counter 52*.
`O=C(Nc1ccncc1)c1cc(C2CCCCN2C(=O)CCCc2ccccc2)on1` (centres undefined) gave MPTP block 2.
